# D1 PAM = Potentiators of Human D1 Dopamine Receptor: qHTS; potentiation, % at 10 µM; HEK293 TREx D1 cells, calcium flux, dopamine EC20 potentiation; D(1A) dopamine receptor (Homo sapiens), P21728; 360,000 tested, 0.036% active; in the data active means potentiation above about 30%; further: 0% is about no effect
# Target sequence (P21728 whole entry, looked up): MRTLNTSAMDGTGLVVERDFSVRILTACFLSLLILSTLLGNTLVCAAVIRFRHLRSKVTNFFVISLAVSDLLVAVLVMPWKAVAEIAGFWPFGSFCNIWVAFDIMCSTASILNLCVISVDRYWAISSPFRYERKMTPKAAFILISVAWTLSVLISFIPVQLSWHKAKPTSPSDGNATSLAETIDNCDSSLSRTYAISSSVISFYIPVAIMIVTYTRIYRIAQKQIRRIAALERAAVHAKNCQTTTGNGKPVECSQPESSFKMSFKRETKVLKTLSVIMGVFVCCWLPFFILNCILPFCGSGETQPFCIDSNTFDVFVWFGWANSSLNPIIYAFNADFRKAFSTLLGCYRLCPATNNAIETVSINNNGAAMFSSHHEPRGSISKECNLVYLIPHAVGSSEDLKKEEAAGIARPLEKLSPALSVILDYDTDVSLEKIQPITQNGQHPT
# D1 agonist = Allosteric Agonists of the Human D1 Dopamine Receptor: qHTS; AID 504660, 2011; HEK293 T-REx D1 cells, calcium flux, agonist mode; activation, % at 2 µM; 360,000 tested, 1% active; D(1A) dopamine receptor (Homo sapiens), P21728; further: 0% is about no effect
#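 Agonism was scored from calcium flux recorded over 180 s (1 read/s) after pintool compound addition, following a 10-cycle baseline. Cells were inducible force-coupled HEK293 TREx D1, plated overnight at 30 C and loaded with no-wash calcium dye.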
# TRHR ag = qHTS for Small Molecule Agonists and Allosteric Enhancers of Human TRH Receptor: Primary Screen for Agonists; activation, % at 2 µM; 360,000 tested, 0.18% active; TRHR cells, calcium flux fluo-8, FDSS agonist mode; AID 493084, 2011; further: 0% is about no effect
#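 TRHR-expressing cells loaded with fluo-8 calcium dye; 23 nL library compound pin-transferred, kinetic FDSS fluorescence (Ex 480/Em 530) recorded about 180 s for agonist-induced calcium release, before a 10 nM TRH EC20 addition for potentiator mode.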
# Glioma ERSR ind = qHTS for Inducers of the Endoplasmic Reticulum Stress Response (ERSR) in Human Glioma: qHTS. U87-MG GRP78 promoter luciferase reporter, 16 h. Potency, µM, without a hit: at the top dose activation, usual class: activators. 420,000 tested, 0.02% active. AID 602332, 2012; active means well fitted activation curve with a large enough effect; further: potency means the concentration at half of the fitted maximal effect; series mostly up to about 76 µM; % of control where 0% means no effect; nearly all actives have a fitted effect of over 35% in size
#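 ERSR induction read as luciferase luminescence (Bright-Glo, 10 min at room temperature) in stably transfected human U87-MG glioma cells exposed to compounds for 16 h, using GRP78 as sensor.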
# TRHR PAM = qHTS for Small Molecule Agonists and Allosteric Enhancers of Human TRH Receptor: Primary Screen for Enhancers; TRHR cells, fluo-8 calcium fluorescence, EC20 TRH enhancement; enhancement, % at 2 µM; 360,000 tested, 0.66% active; in the data active means enhancement above about 30%; further: 0% is about no effect
#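 Enhancer read-out: after compound pinning and an initial kinetic agonist-mode read, an EC20 of TRH (10 nM final) was injected and fluo-8 calcium signal (Ex 480/Em 530) followed at 1 s/cycle for 100 cycles in TRHR-expressing cells.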
# D1 antagonist = Antagonist of Human D 1 Dopamine Receptor: qHTS; D(1A) dopamine receptor (Homo sapiens), P21728; HEK293 TREx D1 cells, calcium flux, dopamine EC80; hits give low values; activity change, negative = inhibition, % at 10 µM; 360,000 tested, 3.2% active; AID 504652, 2011; in the data active means activity change below about -30%; further: on the % scale 0 is the no-effect control and ±100 the full control effect
#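 Allosteric or orthosteric antagonism assessed as attenuation of the calcium response to EC80 dopamine, added 180 s after compound, in induced HEK293 Trex D1 cells loaded with no-wash calcium dye.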
# Starred values were filed as active, the others as inactive; ? = inconclusive; . = not tested or not shown. Sampled rows, rich in hits. Any-hit rate of the full collection: about 4%. Unless noted, no stated cut-off is given here; in the data, active means activation above about 30%; inactive means the rest.
SMILES,D1 PAM,D1 agonist,TRHR ag,Glioma ERSR ind,TRHR PAM,D1 antagonist
Cc1cccc(N2CCN(CC(O)COc3ccccc3Cl)CC2)c1 (configuration not stated),-9,15,0,6%,2,-33*
Cc1[nH]c2ccccc2c1C(O)CN1CCN(c2cccc(C(F)(F)F)c2)CC1 (configuration not stated),-15,31*,0,-19%,5,-59*
CCOP(=O)(c1ccccc1)c1nc(-c2ccccc2Cl)oc1N1CCCCC1 (configuration not stated),-2,27,3,?,-3,25
Cn1cc(CNCc2cn(C)nc2-c2ccc(C3CCCCC3)cc2)cn1,-10,23,1,3%,18,-38*
Nc1[nH]nc2c1NN(c1ccc(Cl)cc1Cl)N2,-5,3,0,2%,2,-38*
c1ccc2c(c1)ncn2CCN1CCCCC1,-16,3,0,-5%,1,-71*
COc1ccc(Nc2nc(NCc3ccco3)nc(N/N=C/c3ccccc3F)n2)cc1,-6,2,0,-1%,-4,-42*
Cc1ccc(NC2=C(Cl)C(=O)OC2OC(=O)c2ccccc2)c(C)c1 (configuration not stated),-2,9,0,-7%,-2,-51*
CCCN1CCN(c2ncnc3scc(C4COc5ccccc5O4)c23)CC1 (configuration not stated),-4,1,-1,-6%,36*,16
O=C(NCCc1cccs1)C1CC(c2cccc(F)c2)=NO1 (configuration not stated),-6,40*,-2,3%,-3,-7
Cc1ccc(-c2ccc(/C=C(\C#N)C(N)=S)n2C)cc1,-5,5,-1,0%,9,-51*
CCc1cccc(NC(=O)CSc2nc3ccsc3c(=O)n2CC)c1,-1,14,-1,-3%,-10,-5
Cc1ccc(NC(=S)NCC2CCN(C(C)c3ccccc3)C2)cc1 (configuration not stated),-9,5,0,1%,-7,-21
Cc1nc2ccccc2n1CC(O)COc1ccc(Br)cc1 (configuration not stated),-4,11,1,-9%,-10,-20
Cc1c(NC(=O)/C(C#N)=C/c2ccc(-c3cccc(Cl)c3)o2)c(=O)n(-c2ccccc2)n1C,-10,0,0,-1%,8,-38*
O=C(c1[nH]c(C(F)(F)F)nc1-c1ccccc1)N1CCN(C(=O)C2CCCO2)CC1 (configuration not stated),.,.,.,-1%,.,.
Cc1c(C(=O)NCCSCc2ccccc2Cl)cccc1[N+](=O)[O-],-3,5,0,-6%,2,-14
O=C(Oc1coc(CSc2ncccn2)cc1=O)c1ccco1,-2,3,0,0%,-4,-33*
Cc1cc(SCC(=O)NC(=O)NCc2ccco2)nc2ccccc12,-8,2,-1,-1%,-4,-16
C/C(=C1/C(=O)N(c2ccc([N+](=O)[O-])cc2)N=C1c1ccccc1)N(C)C,-5,34*,0,.,-7,0
COCCCNC(=O)c1ccc(Cn2c(SCc3cccc(C)c3)nc3cccnc32)cc1,-1,-1,0,1%,1,9
Cc1ccc(S(=O)(=O)N2CCOCC2)cc1NC(=O)CN1C(=O)NC2(CCCC2)C1=O,.,.,.,-4%,.,.
COc1cc(OC)c(OC)cc1/C=N/NC(=O)CSc1ccccc1F,-5,2,-1,0%,2,3
CCOC(=O)Cc1cc(=O)[nH]c(/N=C(\N)Nc2ccc(C)cc2C)n1,-31,4,0,-2%,-3,-38*
CCN(CC)C(=O)C1CCCc2c1[nH]c1ccc(Cl)cc21 (configuration not stated),4,0,1,2%,-12,-11
SMILES,D1 PAM,D1 agonist,TRHR ag,Glioma ERSR ind,TRHR PAM,D1 antagonist
CCN(CCNC(=O)c1ccc(CSc2nc3ccncc3[nH]2)cc1)c1ccccc1,-4,1,0,-3%,5,-12
COC(=O)CNC(=O)CSc1nnc(-c2ccc(OC)cc2)n1CC(C)C,4,-1,1,3%,3,-34*
Cc1cccc(-n2ncc(C(=O)N3CCOCC3)c2C2CCN(C(=O)OC(C)(C)C)CC2)c1,-5,1,1,-3%,14,-77*
CCCCc1cc(=O)oc2cc(C)cc(OC(C)C(=O)O)c12 (configuration not stated),-3,-1,0,-3%,8,-1
COc1cc(SC)ccc1C(=O)OCC(=O)NC1CCCCC1,2,1,0,4%,2,-32*
Cc1cc(C(F)(F)F)n2ncc(C(=O)O)c2n1,.,4,1,-3%,4,-31*
CCn1c2cc(C)sc2c2cnn(Cc3ccccc3F)c(=O)c21,-2,8,2,.,3,3
Cc1cc(N2CCN(C(c3ccccc3)c3ccccc3)CC2)n2ncnc2n1,-2,5,1,-3%,-2,8
CC(C)Oc1cccc(C(=O)N/N=C/c2coc3ccccc3c2=O)c1,11,1,0,3%,-4,11
O=C1NC(=Nc2ccccc2Cl)S/C1=C\c1cc([N+](=O)[O-])ccc1O,-8,76*,8,20%,0,10
CCn1c(-c2ccco2)n[nH]c1=S,3,1,0,-5%,0,2
COc1ccccc1CCC(=O)Nc1ccc(OC)c(S(=O)(=O)N2CCCCC2)c1,.,6,0,-3%,0,-4
CC(C)OCCCNC(=O)c1cccc(NC(=O)c2ccccc2)c1,-3,1,0,-3%,2,1
COc1ccc(N(C)S(=O)(=O)c2cccc(C(=O)N3CCN(c4cccc(C)c4C)CC3)c2)cc1,.,.,.,-5%,.,.
CCCCOc1cccc(C(=O)Nc2ccc(N3CCN(CC)CC3)cc2)c1,-8,7,0,-3%,-1,-51*
CC(CC(=O)NC1CCCC1)c1ccccc1 (configuration not stated),-8,1,0,-3%,4,7
COCCNC(=O)c1cc(-c2ccc3c(c2)OCO3)on1,-1,1,1,-11%,0,-2
O=C(Nc1ccccn1)[C@@H]1CCC(=O)N1C(=O)OCc1ccccc1,-1,3,0,7%,-5,-31*
CN1C/C(=C/c2ccncc2)C(=O)/C(=C/c2ccncc2)C1,-5,2,0,-1%,-5,7

# Screens: PubChem, National Center for Advancing Translational Sciences (NCATS)
